The results in this text go back to PubChem BioAssay AID748 (Sanford-Burnham Center for Chemical Genomics, 2007).

Out of some 96,000 compounds screened, about 100 (0.1%) were called active.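 The calls were made as follows: active = displacement above 50% at 20 µM plus a fluorescence interference ratio under 1.5; inactive = the rest.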 The entries come from a sample that favours actives as a whole. Results with a measured potency or affinity are listed apart.

In the assay the target is Bcl-2-like protein 10 (Homo sapiens) (UniProt Q9HD36). As to the kind of experiment: displacers of TR3 peptide from Bcl-B, primary screen, selectivity assay for Bfl-1 inhibitor project, biochemical, fluorescence polarization, FITC-TR3 peptide (AID 748).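 Also: plate controls were wells without compound for no effect and wells lacking Bcl-B protein for full effect.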 Conditions: FP displacement of FITC-TR3 peptide from Bcl-B; at 20 µM; hits give high values. For orientation: In fluorescence polarisation assays a small probe gives low polarisation when free and higher when bound to something large.
Regarding `Cc1c(NS(=O)(=O)c2cccc(C(=O)NCc3ccccc3)c2)c(=O)n(-c2ccccc2)n1C`, the displacement was 0.4% (inactive). For `COCCn1c(SCC(=O)Nc2ccc(Cl)cn2)nc2ccccc21` the value was -17% (inactive); for `Cc1ccc(-n2c(SCC(=O)N3CCCC3)nc3c(c2=O)SCC3)cc1`, 1% (inactive); for `Cc1nnc(SCCn2c(N3CCC(C)CC3)nc3c2c(=O)[nH]c(=O)n3C)s1`, -6.3% (inactive).

As to `CC(CC(=O)c1cccs1)CC(=O)c1cccs1`, the displacement was -2.6% (inactive). On to `O=C(COC(=O)c1cc(-c2ccco2)nc2ccccc12)NCc1ccccc1`, for which the displacement is -3% (inactive). `Cn1c(C(C#N)C(=O)c2ccco2)nc2ccccc21` (configuration not stated): the displacement was 13.4% (inactive). For `O=C(CCc1nc2ccccc2s1)OCC(=O)N1CCN(C(=O)c2ccco2)CC1` the value was -8% (inactive).

With `CC1CN(S(=O)(=O)c2cccc(C(=O)OCc3cc(=O)oc4cc(O)ccc34)c2)CC(C)O1` (configuration not stated), the displacement was 16.7% (inactive). The figure for `CCC1CCCCN1C(=O)COC(=O)c1n[nH]c2ccccc12` (configuration not stated) is -6% (inactive). For `CC(=O)N1CCn2c3c(c(=O)c4cc(C)ccc42)CCC31` (configuration not stated) the value was 4.4% (inactive); for `O=C(N/N=C/c1cccc(F)c1)c1cc(-c2ccco2)nc2ccccc12`, 39.5% (inactive); for `Cc1ccc(S(=O)(=O)Cc2ccc(C(=O)N3CCCCCC3)o2)cc1`, 21.6% (inactive).

Take `Cc1ccsc1/C=N/n1cnc2sc(C)c(C)c2c1=O`: the displacement is -9.7% (inactive).

With `O=C(O)c1cc(-c2ccc(/C=N/Nc3ccc(Cl)cc3)o2)ccc1Cl`, the displacement is -20.9% (inactive). For `COc1ccc(N2Cc3cccc(C(=O)N4CCOCC4)c3C2=O)cc1` the value was 4.6% (inactive); for `COc1cccc(Cn2c(-c3cccs3)noc2=O)c1`, -1.2% (inactive); for `COCCCn1c2nc3ccccc3nc2c2c(=O)n(Cc3ccc(Cl)cc3)cnc21`, -3.8% (inactive).

Take `Cc1ccccc1Oc1ccc(S(=O)(=O)NCCC(=O)O)cc1`: the displacement is 0.5% (inactive). The figure for `Cc1c(N(C(=O)c2cc(=O)[nH]c3ccccc23)C(C)C)c(=O)n(-c2ccccc2)n1C` is -10% (inactive); for `O=C(c1coc(=O)c(Br)c1)N1CCCc2ccccc21` it is 18% (inactive).

For the compound `c1ccc2cc(CN3CCOCC3)ccc2c1`, the displacement was -1.4% (inactive). For `C=CCn1c(=O)c2ccccc2n2c(SCc3cc(=O)n4ccsc4n3)nnc12` the value was 6.2% (inactive); for `CC(C)Nc1nnc(SCC(=O)Nc2ccc(F)cc2)s1`, 1.5% (inactive). For `Oc1ccc(C2=Nn3c(nnc3-c3ccco3)SC2)cc1O` the value was 56.6% (active).

For `COc1cc(/C=C(/C#N)c2ccc(C)cc2)ccc1Oc1ccc([N+](=O)[O-])cn1`, the displacement is -0.7% (inactive). The figure for `CCOC(=O)c1[nH]c2cc3c(cc2c1NC(=O)CN1CCCCC1C)OCO3` (configuration not stated) is 9.5% (inactive). For `COc1cc(C2CC(=O)NC3=C2C(=O)CC(C)(C)C3)cc(OC)c1O` (configuration not stated) the value was -3.3% (inactive); for `CCCn1c(=O)c2c(c3ccccc31)OC(C)C(=O)N2` (configuration not stated), 4.5% (inactive); for `CCOC(=O)CC(N)c1ccc(OC)cc1` (configuration not stated), 14.7% (inactive).

Take `O=C1CC(Cc2ccccc2)C(=O)N1Cc1ccco1` (configuration not stated): the displacement was 0% (inactive). For `Cc1ccc(S(=O)(=O)Cc2ccc(C(=O)N3CCN(Cc4ccccc4)CC3)o2)cc1` the value was 16.9% (inactive); for `CN(C)S(=O)(=O)c1ccc(C(=O)Nc2nnc(Cc3ccccc3)s2)cc1`, -6.2% (inactive). The figure for `O=C(OCC(=O)N1CCN(C(=O)c2ccco2)CC1)c1cc(-c2ccccc2)nc2ccccc12` is -78.6% (inactive); for `O=C(O)c1cc2c([nH]c1=O)CCCC2` it is -1% (inactive); for `Cc1ccc(Cl)cc1N1CCN(C(=O)c2cn(C)c(=O)c3c2c2ccccc2n3C)CC1` it is -4.3% (inactive). With `CCCN=C(C)c1c(-c2ccccc2)[nH]n(-c2nc3ccccc3s2)c1=O`, the displacement was -6.3% (inactive).

`COC(=O)c1ccccc1OCC(=O)NC1CCCCC1`: the displacement was -0.5% (inactive). The figure for `CC(=O)c1ccc(NC(=O)c2noc3c2CCCCC3)cc1` is -0.9% (inactive); for `O=C(COC(=O)CCOc1ccccc1)Nc1ccc(Cl)cn1` it is 16% (inactive).

With `COc1ccc(OC)c(C2=NO[C@@H]3C(=O)N(c4cc(Cl)ccc4OC)C(=O)[C@H]23)c1`, the displacement is 6% (inactive). For `Cc1nc2sc3c(c2c(=O)[nH]1)CCC3` the value was -1.1% (inactive); for `O=c1[nH]c(NC2CCCCC2)nnc1Cc1ccccc1`, -7% (inactive).

As for `c1coc(-c2nnc3sc(-c4cccs4)nn23)c1`, the displacement is 4.7% (inactive). The figure for `Cn1c(=O)[nH]c(=O)c2c1nc(Br)n2Cc1ccccc1Cl` is -0.4% (inactive); for `O=C(NCc1ccco1)c1cc(-c2ccc(F)cc2)on1` it is 1.1% (inactive); for `CCCN(CCC)C(=O)Cn1c(=O)n(CCC(=O)NCCc2ccccc2)c(=O)c2ccccc21` it is 1.2% (inactive). Turning to `O=C(c1ccc(N2CCNCC2)cc1)c1cccnc1`, the displacement was -3.4% (inactive). For `Cc1nc(SCC(=O)NCc2ccco2)[nH]c(=O)c1C` the value was -5.3% (inactive).

`Cc1cc(C)c2c(=O)c3c(oc2c1)C(=O)N(CCO)C3c1cccc(O)c1` (configuration not stated): the displacement is 3.4% (inactive). For `CCN1CCc2c(sc3c2c(NCc2ccco2)nc2nnnn23)C1` the value was 114% (inactive). The figure for `Cc1nn(-c2ccccc2)c(Cl)c1/C=N/Nc1ccc(S(=O)(=O)Nc2ccccc2C(=O)O)cc1[N+](=O)[O-]` is 62.4% (active); for `Cc1ccc(NC(=O)CCc2ccc(S(=O)(=O)N3CCOCC3)cc2)c(C)c1` it is 13.6% (inactive); for `COC(=O)c1cc(C(=O)OC)n(Cc2ccc(F)cc2)n1` it is -10.3% (inactive). The figure for `O=C(CCN1CCc2ccccc2CC1)c1ccc2c(c1)OCCO2` is 19.8% (inactive); for `Cc1cc(C)cc(NC(=O)Cn2cc3c(n2)CCCCC3)c1` it is 2.8% (inactive); for `Cc1ccc(S(=O)(=O)NC(=O)c2cc(C)n(CCCN3CCOCC3)c2C)cc1` it is 8.5% (inactive).

Turning to `COC(=O)c1cn(NC(=O)c2cccc(OC)c2)c(=O)c2ccccc12`, the displacement was 10.2% (inactive). The figure for `CC(CC(=O)N1CCc2ccccc21)c1ccccc1` (configuration not stated) is 6.2% (inactive).

For the compound `CCn1c2ccccc2c2nnc(SCc3cc(=O)n4ccsc4n3)nc21`, the displacement is -0.4% (inactive).

On to `Cc1ccc(C(=O)CSc2cc(C)nc(SCC(=O)c3ccccc3)n2)cc1`, for which the displacement is -6.6% (inactive). For `COc1cc(-c2nnc(SCc3ccccc3Cl)o2)cc(OC)c1OC` the value was -2.8% (inactive); for `CC1CC(C)CN(C(=O)c2cc3c(s2)CCC3)C1` (configuration not stated), 0.4% (inactive); for `CCOC(=O)N1CCC(NC(=O)C2CCCN(C(=O)N3CCOc4ccccc43)C2)CC1` (configuration not stated), 3.1% (inactive). Regarding `COc1cc2c(cc1OC)CN(C(C)C(=O)Nc1ccc(NC(C)=O)cc1)CC2` (configuration not stated), the displacement was 2.9% (inactive). The figure for `COC(=O)Nc1c(C)nn(Cc2ccccc2C)c1C` is -0.7% (inactive); for `O=C(Cc1ccc(Cl)cc1)Nc1ccc(N2CCCC2)cc1` it is -84% (inactive); for `CCCC(=O)Nc1ccc2oc(-c3ccc(OC)c(Br)c3)nc2c1` it is -48.6% (inactive). The figure for `CCC(=O)c1cc(-c2nc3ccccc3n2C)n(C)c1` is 3.7% (inactive); for `Clc1ccc(Cn2ncc3c(NCCN4CCOCC4)ncnc32)cc1` it is -10.2% (inactive); for `COc1ccc(C2=Nn3c(nnc3-c3ccco3)SC2)cc1` it is 0.6% (inactive).

For `COc1ccc(-c2c(C)nn(-c3ccccc3)c2N)cc1`, the displacement is -8% (inactive). The figure for `CCOC(=O)c1[nH]c2c(c1C)C(=O)CC(c1ccco1)C2` (configuration not stated) is 10.9% (inactive); for `Cc1cc(=O)n2c3c(cccc13)CCC2` it is -9.7% (inactive). For `Cc1cc(C(=O)O)c(C)n1-c1ccccc1`, the displacement is -1% (inactive). For `Clc1ccc2nc(CN3CCCCC3)cn2c1` the value was 10.1% (inactive); for `C=CCn1c(SCC(=O)Nc2ncc(Cc3cc(Cl)ccc3Cl)s2)nnc1-c1ccncc1`, -3.4% (inactive); for `CSCCC(NC(=O)c1ccco1)C(=O)OCC(=O)Nc1ncc(Cl)c(C)c1Cl` (configuration not stated), 14.7% (inactive). `O=c1c(-c2ccccc2)coc2c(CN3CCCC3)c(O)ccc12`: the displacement is 0.4% (inactive). For the compound `CCc1ccc(NC(=O)c2noc3c2CCCCC3)cc1`, the displacement is -3% (inactive).

Take `N#CCCN1CCN(CCC#N)CC1`: the displacement was -1.9% (inactive).

With `Cc1c(N2C(=O)c3ccccc3C2=O)c(=O)n(-c2ccccc2)n1C`, the displacement was 3.3% (inactive). With `CCOC(=O)c1snc(-c2ccc(F)cc2)c1N`, the displacement was -3.1% (inactive).

As to `O=C(Nc1ccc(N2CCCCC2)cc1)c1ccccc1`, the displacement was -3.3% (inactive). For `CC(=O)c1c(C)[nH]c(C(=O)Nc2c(C)n(C)n(-c3ccccc3)c2=O)c1C` the value was 1% (inactive); for `Cc1cc(C)nc(/N=C(\N)C2=C(O)CC(C)(C)CC2=O)n1`, -12.3% (inactive); for `COC(=O)C1Sc2[nH]c(=O)sc2C2c3ccccc3OC(=O)C12` (configuration not stated), 0% (inactive). For `CN=CC1=C(O)c2ccccc2C1=O` the value was -13.3% (inactive); for `c1coc(-c2nc(-c3ccco3)c(-c3ccco3)nc2-c2ccco2)c1`, 43.1% (inactive). For the compound `COc1ccc(OCCC(=O)OCC(=O)NCc2ccco2)cc1`, the displacement is 16.1% (inactive). The figure for `Cc1ccc(S(=O)(=O)N2CCN(C3CCN(Cc4ccccc4)CC3)CC2)cc1` is 6.6% (inactive). Consider `CC1=Nc2cccc3cccc(c23)N1`, for which the displacement was 2.9% (inactive).

As for `COc1cc(NC(=O)C2CCCCC2)c2ncccc2c1`, the displacement was -2.9% (inactive). The figure for `O=C(Nc1ccc(N2CCCC2)cc1)C(Cl)c1ccccc1` (configuration not stated) is -13.8% (inactive); for `COc1ccc2c(c1)c(=O)oc1cc(OCC(=O)N3CCCC(C)C3)ccc12` (configuration not stated) it is 31.5% (inactive). For `COc1cc(-c2nnc(SCc3cc(=O)oc4cc(C)ccc34)o2)cc(OC)c1OC` the value was -10.8% (inactive); for `COC(=O)c1cccc(NC(=O)COC(=O)CSc2nc(C)cc(C)n2)c1`, -13.3% (inactive).
